Data as given in PubChem BioAssay (Tox21).
Records with an inconclusive call do not appear. The source made the active and inactive calls. Unless noted, the call rests on the fitted dose curve; in most records, active means well fitted curve in the direction sought with a large enough effect in the repeat runs; inconclusive means weak or mixed curves; inactive means no such curve, though single readings can be large; an effect the other way counts as inactive or inconclusive.

Key:
[1] = qHTS assay for small molecules that induce genotoxicity in human embryonic kidney cells expressing luciferase-tagged ATAD5 (AID 651632); further: nearly all actives have a fitted effect of over 15% in size
How it was run: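 Reporter cells (HEK293T) express luciferase-tagged ATAD5, a protein that accumulates after DNA damage. Treat 16 hr at 37C/5% CO2, add Amplite, wait 30 min at RT, and read luminescence.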

[2] = qHTS assay for small molecule agonists of the p53 signaling pathway - cell viability (AID 651633; calls by dose curve;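 further: p53RE-bla HCT reporter cells with a stable beta-lactamase p53 reporter; series mostly up to about 83 µM; nearly all actives have a fitted effect of over 30% in size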)
How it was run: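 Viability counter-read: CellTiter-Glo luminescence (30 min, room temperature) in the same p53RE-bla plates. These plates had been exposed to compounds for 16 h at 37 C.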

[3] = qHTS assay for small molecules that induce genotoxicity in human embryonic kidney cells expressing luciferase-tagged ATAD5 - cell viability (AID 651634; calls by dose curve; further: nearly all actives have a fitted effect of over 25% in size)
How it was run: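 Seeding of 2,000 HEK293T ATAD5-luciferase cells per well preceded pin-tool compound transfer. Plates sat 15.5 hr at 37C under 5% CO2, then fluorescence was read after 30 min with CellTiter-Fluor.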

[4] = qHTS assay for small molecule disruptors of the mitochondrial membrane potential - cell viability (AID 720634; calls by dose curve;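 further: human HepG2 liver cancer cells; series mostly up to about 83 µM; nearly all actives have a fitted effect of over 20% in size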)
How it was run: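 Measuring cytotoxicity alongside mitochondrial potential, the screen quantified ATP by luminescence in HepG2 cells after 1 hr compound incubation and a 30 min room-temperature CellTiter-Glo step.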

[5] = qHTS assay for small molecule disruptors of the mitochondrial membrane potential (AID 720635); further: potency means the concentration at half of the fitted maximal effect
How it was run: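 Mitochondrial membrane potential tracked with Mito-MPS dye, red aggregates (ex 540/em 590 nm) against green monomers (ex 490/em 535 nm). Compound treatment 1 hr at 37C, dye 30 min in HepG2.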

[6] = qHTS assay to test for compound auto fluorescence at 590 nm (red) in HepG2 cells (AID 720674)
How it was run: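 We screened compounds on adherent HepG2 cells, incubating them for an hour at 37 C in 5% CO2 before reading emission at 590 nm under 540 nm excitation; values reflect equivalence to Rose Bengal sodium fluorescence.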

[7] = qHTS assay to test for compound auto fluorescence at 535 nm (green) in HepG2 cells (AID 720675)
[8] = qHTS assay to test for compound auto fluorescence at 460 nm (blue) in HEK293 cells (AID 720678)
How it was run: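 Auto fluorescence in the blue band was quantified as triamterene equivalency. HEK293 cells were seeded at 2,000/well, dosed after a 4-5 hr attachment, and kept overnight at 37C before the 405/460 nm reading.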

[9] = qHTS assay to test for compound auto fluorescence at 590 nm (red) in HEK293 cells (AID 720679)
How it was run: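 Autofluorescence equivalency to Rose Bengal sodium, 540/590nm, in HEK293 cells exposed overnight to 23 nL compound per well.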

[10] = qHTS assay to test for compound auto fluorescence at 535 nm (green) in HEK293 cells (AID 720680)
[11] = qHTS assay to test for compound auto fluorescence at 535 nm (green) in HEK293 cell free culture (AID 720682)
How it was run: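 Using fluorescein as calibrant, autofluorescence was quantified at 485/535 nm in cell-free DMEM containing 10% FBS after pintool addition of compound or vehicle.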

[12] = qHTS assay to test for compound auto fluorescence at 590 nm (red) in HEK293 cell free culture (AID 720683)
How it was run: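 Red-channel autofluorescence of compounds in culture medium (DMEM, 10% FBS), no cells, measured at 540/590 nm. Rose Bengal sodium is the reference fluorophore for equivalence.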

[13] = qHTS assay to test for compound auto fluorescence at 590 nm (red) in HepG2 cell free culture (AID 720684)
How it was run: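 Steps: dispense MEM/10% FBS medium, no cells; pin compound or DMSO vehicle; read red channel, Ex/Em 540/590 nm. Output given as Rose Bengal sodium equivalents.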

[14] = qHTS assay to test for compound auto fluorescence at 460 nm (blue) in HepG2 cell free culture (AID 720685)
How it was run: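 Compound (23 nL) or DMSO pinned into cell-free MEM with 10% FBS; blue fluorescence read at 405/460 nm excitation/emission, expressed as auto-fluorescence equivalency to triamterene.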

[15] = qHTS assay to test for compound auto fluorescence at 535 nm (green) in HepG2 cell free culture (AID 720686)
[16] = qHTS assay to test for compound auto fluorescence at 460 nm (blue) in HepG2 cells (AID 720687)
How it was run: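 Blue-channel autofluorescence (Ex/Em 405/460 nm, triamterene-equivalent) was measured after 1 hr compound exposure at 37 C, 5% CO2. Cells were HepG2, plated overnight at 37 C in MEM plus 10% FBS.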

[17] = qHTS assay to test for compound auto fluorescence at 460 nm (blue) in HEK293 cell free culture (AID 720681)
How it was run: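 Blue fluorescence (Ex 405/Em 460 nm, triamterene-equivalent) was read immediately after pin transfer of compound or DMSO into medium (DMEM, 10% FBS) without cells.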

[18] = molecular target: Glucocorticoid receptor (Homo sapiens) (UniProt P04150); test: qHTS assay to identify small molecule antagonists of the glucocorticoid receptor (GR) signaling pathway (AID 720692; active means well fitted inhibition curve with a large enough effect in the signal ratio in the repeat runs, not every such curve was filed as active; the % refers to the signal ratio)
Sequence of Glucocorticoid receptor (Homo sapiens) (P04150 whole entry, looked up): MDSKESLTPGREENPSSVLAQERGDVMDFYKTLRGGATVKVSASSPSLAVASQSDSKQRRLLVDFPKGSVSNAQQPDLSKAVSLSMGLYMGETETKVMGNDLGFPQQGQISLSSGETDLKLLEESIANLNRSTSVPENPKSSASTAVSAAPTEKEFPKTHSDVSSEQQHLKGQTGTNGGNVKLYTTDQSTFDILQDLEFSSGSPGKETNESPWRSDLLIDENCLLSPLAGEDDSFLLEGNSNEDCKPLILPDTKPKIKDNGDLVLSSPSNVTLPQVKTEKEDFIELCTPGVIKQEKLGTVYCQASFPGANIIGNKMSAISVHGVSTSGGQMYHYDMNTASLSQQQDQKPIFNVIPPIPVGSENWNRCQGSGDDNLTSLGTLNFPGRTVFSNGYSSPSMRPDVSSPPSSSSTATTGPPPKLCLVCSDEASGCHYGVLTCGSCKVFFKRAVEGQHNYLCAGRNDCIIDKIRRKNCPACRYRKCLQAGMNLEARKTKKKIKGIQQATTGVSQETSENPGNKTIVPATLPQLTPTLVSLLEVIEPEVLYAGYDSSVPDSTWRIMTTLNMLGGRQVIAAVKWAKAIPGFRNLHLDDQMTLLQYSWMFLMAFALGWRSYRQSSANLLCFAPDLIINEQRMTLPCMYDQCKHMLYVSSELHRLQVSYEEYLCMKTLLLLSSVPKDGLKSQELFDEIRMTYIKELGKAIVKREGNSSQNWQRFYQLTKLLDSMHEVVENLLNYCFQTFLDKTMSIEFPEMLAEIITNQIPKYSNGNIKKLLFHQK
How it was run: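 Dexamethasone (5 nM final) stimulated a stably integrated GRE-beta-lactamase reporter in HeLa cells during 18 h co-incubation with compounds; signal was quantified as fluorescence intensity of B/G FRET substrate after 2 h.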

[19] = molecular target: Glucocorticoid receptor (Homo sapiens) (UniProt P04150); test: qHTS assay to identify small molecule agonists of the glucocorticoid receptor (GR) signaling pathway (AID 720691; active means well fitted activation curve with a large enough effect in the signal ratio in the repeat runs, not every such curve was filed as active; the % refers to the signal ratio)
How it was run: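 Reporter read-out: fluorescence intensity following 2 h room-temperature LiveBLAzer B/G FRET substrate loading. Prior step: GR-bla HeLa cells held 4 h, then treated 18 h at 37 C.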
On the % scale 0 is the no-effect control and ±100 the full control effect.

NNC(=O)OCc1ccccc1
inactive: Potency [1] | outcome [2] | outcome [3] | outcome [4] | Potency [5] | outcome [6] | outcome [7] | outcome [8] | outcome [9] | outcome [10] | outcome [11] | outcome [12] | outcome [13] | outcome [14] | outcome [15] | outcome [16]

CCOC(=O)c1ccc(N(C)C)cc1
inactive: Potency [1] | outcome [2] | outcome [3] | outcome [4] | outcome [6] | outcome [7] | outcome [8] | outcome [9] | outcome [10] | outcome [17] | outcome [11] | outcome [12] | outcome [13] | outcome [14] | outcome [15] | outcome [16] | outcome [18]

NS(=O)(=O)c1cc2c(cc1C(F)(F)F)NCNS2(=O)=O
inactive: Potency [1] | outcome [2] | outcome [3] | outcome [4] | Potency [5] | fluorescence, % of fluorescein control [7] -0.0771% [at 18.6 µM] | fluorescence, % of triamterene [8] -0.352% [at 18.6 µM] | fluorescence, % of fluorescent control [9] -0.333% [at 18.6 µM] | fluorescence, % of fluorescein [10] -0.0035% [at 18.6 µM] | fluorescence, % of fluorescent control [17] 0.05% [at 18.6 µM] | activity change [11] 0.0709% [at 18.6 µM] | fluorescence, % of fluorescent control [12] 0.0039% [at 18.6 µM] | fluorescence, % of Rose Bengal [13] -0.188% [at 18.6 µM] | fluorescence, % of fluorescent control [14] -0.157% [at 18.6 µM] | fluorescence, % of fluorescein control [15] 0.01% [at 18.6 µM] | fluorescence, % of fluorescent control [16] -0.066% [at 18.6 µM]

O=C(O)/C=C(\CC(=O)O)C(=O)O
inactive: Potency [1] | outcome [2] | outcome [3] | outcome [4] | Potency [5] | outcome [6] | outcome [7] | outcome [8] | outcome [9] | outcome [10] | outcome [17] | outcome [11] | outcome [12] | outcome [13] | outcome [14] | outcome [15] | outcome [16]

C=CCN(CC=C)CC=C
inactive: Potency [1] | outcome [2] | outcome [3] | outcome [4] | outcome [6] | outcome [7] | outcome [8] | outcome [9] | outcome [10] | outcome [17] | outcome [11] | outcome [12] | outcome [13] | outcome [14] | outcome [15] | outcome [16] | Potency [19] | outcome [18]

CC1(C)S[C@@H]2[C@H](NC(=O)Cc3ccccc3)C(=O)N2[C@H]1C(=O)O (tested in a mixture with another compound)
inactive: Potency [1] | outcome [2] | outcome [3] | outcome [4] | outcome [6] | outcome [7] | outcome [8] | outcome [9] | outcome [10] | outcome [11] | outcome [12] | outcome [13] | outcome [14] | outcome [15] | outcome [16] | Potency [19]

CC(=O)c1ccc2ccc3ccccc3c2c1
inactive: Potency [1] | outcome [2] | outcome [3] | outcome [4] | outcome [6] | outcome [7] | outcome [8] | outcome [9] | outcome [17] | outcome [11] | outcome [12] | outcome [13] | outcome [14] | outcome [15] | outcome [16]
active: Potency [5] 30.5 µM
